The list is not random: actives were taken first. Their share in the collection is about 11%.
IMPase Li cell: IMPase inhibition in cells with lithium potentiation; CHO-M1 cells, IP1 TR-FRET (IP-One), carbachol + lithium; AID 1457; 210,000 compounds, 0.35% hits; Potency, µM (doses to about 59.4 µM), most hits filed as inhibitors; active means well fitted curve in the direction sought with a large enough effect; inconclusive means small, poorly fitted or top-dose-only effect, or another doubt; inactive means no such curve, though single readings can be large; an effect the other way counts as inactive or inconclusive;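 further: IP1 builds up when IMPase is blocked and the TR-FRET signal falls; nearly all actives have a fitted effect of over 50% in size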
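Concentration–response in CHO-M1 cells, lithium-potentiated; 30 min at 37C. IP1 detected by competitive TR-FRET after 10 min lysis at RT. Hill-fitted AC50.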
PNC assembly inh: inhibitors of perinucleolar compartment assembly | PC3M PTB-GFP, PNC prevalence imaging, 16 h; hits give low values | activity change (PNC), negative = inhibition, % at 10 µM | 140,000 compounds, 3.1% hits | AID 2417;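 active means readout at or below -70, meaning at least 70% loss of cells showing the perinucleolar compartment, a nuclear body marking cancer cells; inconclusive means readout between -30 and a set limit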
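Read-out is percentage of cells bearing a perinucleolar compartment, from automated 20x imaging of fixed, Hoechst-stained PC3M PTB-GFP cells. Cells were seeded 4 h, then exposed 16 h to compound (23 nl of library stock) in duplicate plates.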
HPGD inh: blocks human HPGD enzyme activity. AID 894. 150,000 compounds, 4.3% hits. Potency, µM, hits mostly inhibitors. purified HPGD, NADH fluorescence kinetic, PGE2 substrate
Target sequence (P15428 whole entry, looked up): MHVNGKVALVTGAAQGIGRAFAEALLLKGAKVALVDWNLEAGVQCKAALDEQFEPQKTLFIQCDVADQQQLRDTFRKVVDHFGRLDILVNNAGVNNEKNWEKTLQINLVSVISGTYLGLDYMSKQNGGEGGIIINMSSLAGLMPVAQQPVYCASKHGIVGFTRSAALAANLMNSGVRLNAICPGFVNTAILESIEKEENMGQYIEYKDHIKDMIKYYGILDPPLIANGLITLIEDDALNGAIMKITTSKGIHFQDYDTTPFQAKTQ
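20 nM HPGD preincubated 15 min at room temperature with compound in 50 mM Tris-HCl pH 8, 0.01% Tween 20. Started with 1 mM NAD+ and 30 uM prostaglandin E2; NADH fluorescence (360/450 nm) read 5 times over 30-s intervals, last minus first.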
ALDH1A1 block: blocks purified human ALDH1A1 activity; Purified ALDH1A1, NADH fluorescence, propionaldehyde substrate; Potency, µM (titrated, usually from 75.3 µM), usual class: inhibitors; 220,000 compounds, 7.3% hits; AID 1030
IMPase inh: IMPase inhibition in cells; P97697; CHO-M1 cells, IP1 accumulation, HTRF TR-FRET ratio; inhibition (IP1 accumulation), % at 46.1 µM; 120,000 tested, under 10 active; active means well fitted curve in the direction sought with a large enough effect in the signal ratio, not every such curve was filed as active; inconclusive means small, poorly fitted or top-dose-only effect, or a change in a side signal; inactive means no such curve, though single readings can be large or run the other way; the % refers to the signal ratio;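 further: cells stimulated with carbachol in lithium chloride buffer; higher means more IMPase inhibition seen as more IP1 and lower FRET ratio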
Target sequence (P97697 whole entry, looked up): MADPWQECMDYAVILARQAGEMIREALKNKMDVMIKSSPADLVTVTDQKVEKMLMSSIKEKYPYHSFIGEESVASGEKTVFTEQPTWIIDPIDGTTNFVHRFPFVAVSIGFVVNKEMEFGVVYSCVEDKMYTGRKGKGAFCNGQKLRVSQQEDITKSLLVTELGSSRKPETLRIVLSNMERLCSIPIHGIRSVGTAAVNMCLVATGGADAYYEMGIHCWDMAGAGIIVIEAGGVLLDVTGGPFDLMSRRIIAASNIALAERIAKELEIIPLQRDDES
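The IP-One HTRF competitive assay in carbachol-stimulated CHO-M1 cells quantifies cellular IP1. Compounds spanned up to 46 uM final, and activity is expressed as AC50 from concentration-response fits of the ratio and donor data.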
12-hLO inh: blocks human 12-lipoxygenase activity. P18054. purified 12-hLO, xylenol orange hydroperoxide absorbance. Potency, µM (doses to about 57.1 µM), hits mostly inhibitors. 150,000 compounds, 0.12% hits. AID 1452; active means well fitted curve in the direction sought with a large enough effect; inconclusive means small, poorly fitted or top-dose-only effect, or another doubt; inactive means no such curve, though single readings can be large; an effect the other way counts as inactive or inconclusive; further: nearly all actives have a fitted effect of over 55% in size
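Purified human 12hLO (150 nM final) was preincubated with compounds for 15 min at room temperature in 25 mM Hepes pH 7.0, 0.01% Triton X-100, then reacted with 40 uM arachidonic acid for 30 min. Hydroperoxide was detected with ferrous iron/xylenol orange.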
A number is an active result; . = inactive; ? = inconclusive; / = not tested or not shown; [ ] = remark or other dose. Unless noted, the call rests on the fitted dose curve; in most records, active means well fitted inhibition curve with a large enough effect (not every such curve was filed as active); inconclusive means small, poorly fitted or top-dose-only effect, or another doubt; inactive means no such curve, though single readings can be large or run the other way.

SMILES | IMPase Li cell | PNC assembly inh | HPGD inh | ALDH1A1 block | IMPase inh | 12-hLO inh
O=S(=O)(CCC(F)=C(F)F)c1nnnn1C1CCCCC1 | . | / | . | . | / | /
Cc1ccc(C(=O)N2CCN(C)CC2)cc1S(=O)(=O)N1CCCCC1 | . | . | . | ? | . | .
COc1ccc(N(C(=O)c2ccc(Cl)cc2)C2=CC3CCC(C2)N3C)cc1 (stereo unspecified) | . | . | . | ? | . | .
O=C(O)CCn1c(-c2ccccc2)cc2ccccc21 | . | / | / | ? | / | /
CC(=O)c1ccc(N2CCN(Cc3nc(Cc4ccccc4)no3)CC2)cc1 | . | / | / | 18µM | / | /
Cc1c(C(=O)NN2CCOCC2)nn(-c2ccc(Cl)cc2Cl)c1-c1ccc(I)cc1 | . | / | . | . | . | .
CCOc1cc(C2NC(=O)c3c(sc4c3CCN(C)C4)N2)ccc1OC(=O)c1ccccc1Cl (stereo unspecified) | / | / | / | / | . | /
O=C(NCc1ccccn1)c1coc(=O)c(Br)c1 | . | -87.0 | ? | ? | . | .
O=C(CSc1nc(-c2ccco2)cc(C(F)(F)F)n1)NC1CCCC1 | . | ? | 14µM | ? | . | .
O=C1NN(c2ccccc2)C(=O)/C1=C/c1cccs1 | . | . | . | ? | / | .
Cc1ccc(N2C(=O)CC(Sc3nc(-c4ccccc4)c4cc(Cl)ccc4n3)C2=O)c(C)c1 (stereo unspecified) | . | . | ? | . | . | .
CCOC(=O)c1cc(-c2cccc([N+](=O)[O-])c2)nc2[nH]c(=O)[nH]c(=O)c12 | . | / | / | 14µM | / | /
CN1CCN(C(=O)c2cnn3c(C(F)(F)F)cc(-c4ccc5c(c4)OCO5)nc23)CC1 | . | . | 25.1µM | ? | . | .
O=C(CSc1nnc(-c2cccs2)n1-c1ccccc1)N1CCCC1 | . | . | 25.1µM | ? | . | .
Cc1nc(N2CCOCC2)nc(N2CCCCC2)c1[N+](=O)[O-] | . | ? | . | 16µM | / | .
O=C(COC(=O)CN1C(=O)c2ccccc2C1=O)Nc1ccc(S(=O)(=O)N2CCCC2)cc1 | . | . | . | ? | . | .
O=[N+]([O-])c1ccc(Cl)c2cccnc12 | . | / | / | 18µM | / | /
CN(C)c1ccc(/C=N/Nc2ccc(-n3ccnc3)nn2)cc1 | . | . | . | 7.9µM | . | .
COCCOC(=O)C1=C(C)OC(N)=C(C#N)C1c1ccco1 (stereo unspecified) | . | -100 | . | ? | . | .
CCOC(=O)c1ccc(NC(=S)N(CCCN2CCCC2)Cc2cccs2)cc1 | . | / | / | . | / | /
CC(C)c1ccc(NC(=O)C(C)N(c2ccccc2)S(C)(=O)=O)cc1 (stereo unspecified) | / | / | / | / | . | /
O=C(Nc1cnccn1)c1csc2ccccc12 | . | . | . | ? | . | .
CCn1nnnc1SCC(=O)N1CCCc2ccccc21 | . | . | . | 3.5µM | . | .
CC(C)(C)C(=O)NC(=S)Nc1ccc(S(=O)(=O)Nc2nccs2)cc1 | . | / | / | ? | / | /
O=C(CN1CCN(c2ccc(F)cc2)CC1)c1cccs1 | . | / | / | 7.1µM | / | /
SMILES | IMPase Li cell | PNC assembly inh | HPGD inh | ALDH1A1 block | IMPase inh | 12-hLO inh
CC(C)C(=O)NC(=S)Nc1ccccc1C(=O)NC1CCCCC1 | . | -113.8 | . | . | / | .
Cc1cccc(-n2cnc3cc(C(=O)N4CCc5ccccc54)ccc32)c1 | . | ? | 22µM | ? | / | .
COc1cc(S(=O)(=O)N2CCC(c3nc4ccccc4s3)CC2)ccc1S(=O)(=O)NC1CCCC1 | . | -100 | . | . | . | .
C/C(=N/NC(=O)C(O)(c1ccccc1)c1ccccc1)c1ccc([N+](=O)[O-])o1 | . | / | / | . | / | /
COC(=O)/C=C/c1cc(O)ccc1O | . | / | / | 28µM | / | /
CN1CCN(c2ncncc2-c2ccc(N(C)C)cc2)CC1 | . | / | / | . | / | /
CCNC(=O)CCC(N)C(=O)O (stereo unspecified) | . | / | . | . | / | .
FC(F)(F)c1ccccc1-c1ccc2ncnc(NCc3cccnc3)c2c1 | . | / | / | . | / | /
COc1cccc(-c2ccc3ncnc(NCc4cnc(C)cn4)c3c2)c1 | . | / | / | . | / | /
COc1cccc(/C=C(/C#N)c2ccc(Cl)cc2)c1OCc1cccc(C(=O)O)c1 | / | / | / | . | / | /
Cc1c(Cl)cccc1NC(=O)Cn1cc(C(F)(F)F)cc(Cl)c1=O | . | / | / | ? | / | /
COC(=O)Cn1c(=NC(=O)CN2C(=O)CCC2=O)sc2cc(S(N)(=O)=O)ccc21 | . | . | . | . | / | .
COc1nsnc1NS(=O)(=O)c1ccc(NC(=S)NC(=O)c2cccnc2)cc1 | . | / | / | 20µM | / | /
Cc1ccc(N(CC(=O)N/N=C/c2cc(C)n(-c3ccccc3C)c2C)S(C)(=O)=O)cc1 | . | ? | . | 25µM | . | .
COc1cccc2c(=O)n(CC(=O)Nc3ccccc3F)ccc12 | . | ? | ? | ? | . | .
Cc1ccc2cc(C#N)c(SCC(=O)NCC3CCCO3)nc2c1 (stereo unspecified) | 10µM | . | . | . | ? | .
CCOc1ccc2c(c1)c1nnc(SCC(=O)N3CCC(C)CC3)nc1n2C | . | ? | 3.5µM | ? | . | .
CN1CC2([N+](=O)[O-])CC=C(Oc3ccccc3)C([N+](=O)[O-])(C1)C2 (stereo unspecified) | . | . | . | 2.8µM | . | .
COc1cc2c(cc1OC)CN(CC(=O)Nc1ccc3c(c1)OCO3)CC2 | . | . | . | . | . | .
O=S(=O)(c1cccc(C(F)(F)F)c1)N(CCCN1CCOCC1)Cc1cccs1 | . | ? | . | 13µM | . | .
O=C(c1ccco1)N1CCN(C(=O)c2cnn3c(C(F)(F)F)cc(-c4cccs4)nc23)CC1 | . | . | ? | ? | . | .
CCC1(C)Cc2c(C#N)c(N)sc(=S)c2CO1 (stereo unspecified) | . | . | 28µM | 10µM | . | .
CC(C)CCN1C(=O)CC(NNC(=O)c2ccc(S(=O)(=O)N3CCCC3)cc2)C1=O (stereo unspecified) | / | / | / | 13µM | / | /
CN1CCN(c2ncc3nc(-c4cn(C)c5ccccc45)c(=O)n(-c4ccccc4)c3n2)CC1 | . | / | / | ? | / | /
COCc1cc(C)nc2sc(C(=O)Nc3cc(C)ccc3F)c(N)c12 | / | / | / | / | . | /
O=C(c1cnccn1)N1CCC2(CC1)CN(Cc1nccs1)C2 | . | / | . | . | / | .
